Laboratory results as given in paper PMC5540273 (PLoS ONE, 2017).
Like-named read-outs stand apart in the source and are kept apart here.

Legend:
CSNK1G1 = conditions: concentration: 1 μM,replicates: in singlicate; n = 1
CSNK1G2 = conditions: concentration: 1 μM,replicates: in singlicate; n = 1
CSNK1G3 = conditions: concentration: 1 μM,replicates: in singlicate; n = 1
CSNK2A1 = conditions: n = 1
CSNK2A2 = conditions: n = 1
CTK = tested on: T1, CTK; conditions: concentration: 1 μM,replicates: in singlicate; n = 1
T1 construct: gene MATK

DAPK1 = conditions: concentration: 1 μM,replicates: in singlicate; n = 1
DAPK2 = conditions: concentration: 1 μM,replicates: in singlicate; n = 1
DAPK3 = conditions: concentration: 1 μM,replicates: in singlicate; n = 1
DCAMKL1 = tested on: T2, DCAMKL1; conditions: concentration: 1 μM,replicates: in singlicate; n = 1
T2 construct: gene DCLK1

DCAMKL2 = tested on: T3, DCAMKL2; conditions: concentration: 1 μM,replicates: in singlicate; n = 1
T3 construct: gene DCLK2

DCAMKL3 = tested on: T4, DCAMKL3; conditions: concentration: 1 μM,replicates: in singlicate; n = 1
T4 construct: gene DCLK3

DDR1 = conditions: concentration: 1 μM,replicates: in singlicate; n = 1
DDR2 = conditions: concentration: 1 μM,replicates: in singlicate; n = 1
DLK = tested on: T5, DLK; conditions: concentration: 1 μM,replicates: in singlicate; n = 1
T5 construct: gene MAP3K12

DMPK2 = tested on: T6, DMPK2; conditions: concentration: 1 μM,replicates: in singlicate; n = 1
T6 construct: gene CDC42BPG

DMPK = conditions: concentration: 1 μM,replicates: in singlicate; n = 1
DRAK1 = tested on: T7, DRAK1; conditions: concentration: 1 μM,replicates: in singlicate; n = 1
T7 construct: gene STK17A

DRAK2 = tested on: T8, DRAK2; conditions: concentration: 1 μM,replicates: in singlicate; n = 1
T8 construct: gene STK17B

DYRK1A = conditions: concentration: 1 μM,replicates: in singlicate; n = 1
[1] = concentration: 1 μM,replicates: in singlicate
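Note: KINOMEscan kinase panel screen.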

O=C(NCC1CC1)c1ccc(-c2cc(C(=O)NC3CC3)ccc2F)cc1 [GW810445]
%Inh (CSNK1G1): 0%
%Inh (CSNK1G2): 0%
%Inh (CSNK1G3): 0%
%Inh (CSNK2A1; [1]): 0%
%Inh (CSNK2A2; [1]): 0%
%Inh (CTK): 0%
%Inh (DAPK1): 0%
%Inh (DAPK2): 3%
%Inh (DAPK3): 19%
%Inh (DCAMKL1): 0%
%Inh (DCAMKL2): 22%
%Inh (DCAMKL3): 0%
%Inh (DDR1): 0%
%Inh (DDR2): 35%
%Inh (DLK): 12%
%Inh (DMPK2): 0%
%Inh (DMPK): 0%
%Inh (DRAK1): 0%
%Inh (DRAK2): 0%
%Inh (DYRK1A): 0%

O=C(NOCC1CC1)c1cc(Br)c(F)c(F)c1Nc1ccc(I)cc1Cl
%Inh (CSNK1G1): 0%
%Inh (CSNK1G2): 0%
%Inh (CSNK1G3): 9%
%Inh (CSNK2A1; [1]): 14%
%Inh (CSNK2A2; [1]): 6%
%Inh (CTK): 0%
%Inh (DAPK1): 29%
%Inh (DAPK2): 0%
%Inh (DAPK3): 0%
%Inh (DCAMKL1): 22%
%Inh (DCAMKL2): 2%
%Inh (DCAMKL3): 0%
%Inh (DDR1): 0%
%Inh (DDR2): 22%
%Inh (DLK): 0%
%Inh (DMPK2): 0%
%Inh (DMPK): 0%
%Inh (DRAK1): 0%
%Inh (DRAK2): 0%
%Inh (DYRK1A): 0%

Cn1ccc2ncnc(Oc3ccc(NC(=O)Nc4ccnc(C(F)(F)F)c4)c(Cl)c3)c21
%Inh (CSNK1G1): 0%
%Inh (CSNK1G2): 9%
%Inh (CSNK1G3): 0%
%Inh (CSNK2A1; [1]): 0%
%Inh (CSNK2A2; [1]): 10%
%Inh (CTK): 0%
%Inh (DAPK1): 7%
%Inh (DAPK2): 0%
%Inh (DAPK3): 0%
%Inh (DCAMKL1): 4%
%Inh (DCAMKL2): 0%
%Inh (DCAMKL3): 0%
%Inh (DDR1): 100%
%Inh (DDR2): 99.6%
%Inh (DLK): 0%
%Inh (DMPK2): 0%
%Inh (DMPK): 0%
%Inh (DRAK1): 0%
%Inh (DRAK2): 3%
%Inh (DYRK1A): 13%

c1ccc(Oc2ccc(Nc3ccnc4ccc(-c5ccccn5)cc34)cc2)cc1 [GW407034]
%Inh (CSNK1G1): 11%
%Inh (CSNK1G2): 0%
%Inh (CSNK1G3): 10%
%Inh (CSNK2A1; [1]): 0%
%Inh (CSNK2A2; [1]): 14%
%Inh (CTK): 0%
%Inh (DAPK1): 0%
%Inh (DAPK2): 0%
%Inh (DAPK3): 5%
%Inh (DCAMKL1): 9%
%Inh (DCAMKL2): 0%
%Inh (DCAMKL3): 0%
%Inh (DDR1): 14%
%Inh (DDR2): 0%
%Inh (DLK): 49%
%Inh (DMPK2): 15%
%Inh (DMPK): 0%
%Inh (DRAK1): 0%
%Inh (DRAK2): 0%
%Inh (DYRK1A): 24%

Cc1nnc(-c2ccc3occ(-c4ccc(S(C)=O)cc4)c3n2)o1 (centres unmarked)
%Inh (CSNK1G1): 17%
%Inh (CSNK1G2): 0%
%Inh (CSNK1G3): 0%
%Inh (CSNK2A1; [1]): 0%
%Inh (CSNK2A2; [1]): 0%
%Inh (CTK): 0%
%Inh (DAPK1): 0%
%Inh (DAPK2): 0%
%Inh (DAPK3): 0%
%Inh (DCAMKL1): 0%
%Inh (DCAMKL2): 0%
%Inh (DCAMKL3): 0%
%Inh (DDR1): 0%
%Inh (DDR2): 1%
%Inh (DLK): 0%
%Inh (DMPK2): 0%
%Inh (DMPK): 0%
%Inh (DRAK1): 0%
%Inh (DRAK2): 0%
%Inh (DYRK1A): 0%

Nc1nccc(-c2ccc3c(N)n[nH]c3c2)n1 [GSK1034945]
%Inh (CSNK1G1): 0%
%Inh (CSNK1G2): 0%
%Inh (CSNK1G3): 19%
%Inh (CSNK2A1; [1]): 41%
%Inh (CSNK2A2; [1]): 64%
%Inh (CTK): 0%
%Inh (DAPK1): 45%
%Inh (DAPK2): 0%
%Inh (DAPK3): 19%
%Inh (DCAMKL1): 12%
%Inh (DCAMKL2): 0%
%Inh (DCAMKL3): 36%
%Inh (DDR1): 0%
%Inh (DDR2): 0%
%Inh (DLK): 1%
%Inh (DMPK2): 2%
%Inh (DMPK): 0%
%Inh (DRAK1): 98.1%
%Inh (DRAK2): 89%
%Inh (DYRK1A): 99.6%

CCN1CCN(CCCC(=O)Nc2n[nH]c3nc(-c4ccc(O)cc4)c(Br)cc23)CC1 [SB-731579]
%Inh (CSNK1G1): 0%
%Inh (CSNK1G2): 0%
%Inh (CSNK1G3): 0%
%Inh (CSNK2A1; [1]): 0%
%Inh (CSNK2A2; [1]): 0%
%Inh (CTK): 34%
%Inh (DAPK1): 41%
%Inh (DAPK2): 31%
%Inh (DAPK3): 61%
%Inh (DCAMKL1): 0%
%Inh (DCAMKL2): 18%
%Inh (DCAMKL3): 99.1%
%Inh (DDR1): 38%
%Inh (DDR2): 41%
%Inh (DLK): 8%
%Inh (DMPK2): 0%
%Inh (DMPK): 89%
%Inh (DRAK1): 44%
%Inh (DRAK2): 0%
%Inh (DYRK1A): 38%

COc1cccc(CNC(=O)NC2CCN(c3ccnc(Nc4cc(OC)c(OC)c(OC)c4)n3)C2)c1 (centres unmarked) [GSK1379765]
%Inh (CSNK1G1): 0%
%Inh (CSNK1G2): 0%
%Inh (CSNK1G3): 27%
%Inh (CSNK2A1; [1]): 3%
%Inh (CSNK2A2; [1]): 0%
%Inh (CTK): 0%
%Inh (DAPK1): 0%
%Inh (DAPK2): 0%
%Inh (DAPK3): 14%
%Inh (DCAMKL1): 19%
%Inh (DCAMKL2): 8%
%Inh (DCAMKL3): 0%
%Inh (DDR1): 1%
%Inh (DDR2): 19%
%Inh (DLK): 61%
%Inh (DMPK2): 69%
%Inh (DMPK): 0%
%Inh (DRAK1): 0%
%Inh (DRAK2): 0%
%Inh (DYRK1A): 19%

COc1cccc(OC)c1C(=O)Nc1cccc(-c2nn3ccccc3c2-c2ccnc(Nc3cccc(F)c3)n2)c1 [GSK361065]
%Inh (CSNK1G1): 14%
%Inh (CSNK1G2): 17%
%Inh (CSNK1G3): 3%
%Inh (CSNK2A1; 1 µM): 0%
%Inh (CSNK2A2; 1 µM): 23%
%Inh (CTK): 21%
%Inh (DAPK1): 10%
%Inh (DAPK2): 6%
%Inh (DAPK3): 0%
%Inh (DCAMKL1): 16%
%Inh (DCAMKL2): 0%
%Inh (DCAMKL3): 16%
%Inh (DDR1): 99.3%
%Inh (DDR2): 57%
%Inh (DLK): 0%
%Inh (DMPK2): 84%
%Inh (DMPK): 2%
%Inh (DRAK1): 12%
%Inh (DRAK2): 12%
%Inh (DYRK1A): 0%

CS(=O)(=O)c1cccc(CNc2nc(Nc3ccc4c(c3)[C@@H]3C[C@@H]4CNC3=O)ncc2C(F)(F)F)c1
%Inh (CSNK1G1): 0%
%Inh (CSNK1G2): 23%
%Inh (CSNK1G3): 81%
%Inh (CSNK2A1; [1]): 34%
%Inh (CSNK2A2; [1]): 64%
%Inh (CTK): 0%
%Inh (DAPK1): 27%
%Inh (DAPK2): 0%
%Inh (DAPK3): 9%
%Inh (DCAMKL1): 48%
%Inh (DCAMKL2): 0%
%Inh (DCAMKL3): 0%
%Inh (DDR1): 0%
%Inh (DDR2): 6%
%Inh (DLK): 9%
%Inh (DMPK2): 0%
%Inh (DMPK): 0%
%Inh (DRAK1): 96.3%
%Inh (DRAK2): 96.4%
%Inh (DYRK1A): 6%
